Experimental findings from PubChem BioAssay (NCATS) are described below.

Records with an inconclusive call do not appear. A number with no mark means an inactive call. Activity calls are given as the source filed them. Unless noted, calls come from the whole dose curve; as a rule, active = well fitted curve in the direction sought with a large enough effect; inconclusive = small, poorly fitted or top-dose-only effect, or another doubt; inactive = no such curve, though single readings can be large; an effect the other way counts as inactive or inconclusive. Residues, ends and D or L forms follow the SMILES beside them. *: point of attachment. Cbz = O=C(OCc1ccccc1)*; CH2Cl = ClC*

In assay [1] the target is Aldehyde dehydrogenase, mitochondrial (Homo sapiens) (UniProt P05091). In words: qHTS for Inhibitors of the Aldehyde Dehydrogenase Family (ALDH2) Confirmatory screens (AID 2061303; active = well fitted inhibition curve with a large enough effect; title and protocol of this record describe different tests; note: nearly all actives have a fitted effect of over 45% in size; note: potency is the fitted concentration of half-maximal effect).
The nature of assay [2]: qHTS for Inhibitors of the Aldehyde Dehydrogenase Family (ALDH1A2, ALDH1A3, ALDH2, ALDH3A1) (AID 2061307). For Potency: test system not described further here; potency is the fitted concentration of half-maximal effect. Note: nearly all actives have a fitted effect of over 50% in size.
Assay [3] concerns the target Aldehyde dehydrogenase, mitochondrial (Homo sapiens) (UniProt P05091). The assay is described as follows: qHTS for Inhibitors of the Aldehyde Dehydrogenase Family (ALDH2) Primary screen (AID 2061308). Note: nearly all actives have a fitted effect of over 55% in size. Note: potency is the fitted concentration of half-maximal effect.
For assay [4], the target named is Retinaldehyde dehydrogenase 3 (Homo sapiens) (UniProt P47895). In words: qHTS for Inhibitors of the Aldehyde Dehydrogenase Family (ALDH1A3) Primary screen (AID 2061315).
Assay [5] deals with Aldehyde dehydrogenase 1A1 (Homo sapiens) (UniProt P00352). The assay is described as follows: qHTS for Inhibitors of the Aldehyde Dehydrogenase Family (ALDH1A1) Confirmatory screens (AID 2061316). Note: nearly all actives have a fitted effect of over 65% in size. Note: potency is the fitted concentration of half-maximal effect.
Assay [6] has as its target Retinaldehyde dehydrogenase 3 (Homo sapiens) (UniProt P47895). In words: qHTS for Inhibitors of the Aldehyde Dehydrogenase Family (ALDH1A3) Confirmatory screens (AID 2061311). Note: nearly all actives have a fitted effect of over 60% in size. Note: potency is the fitted concentration of half-maximal effect.
Assay [7] has as its target Retinal dehydrogenase 2 (Homo sapiens) (UniProt O94788). The assay is described as follows: qHTS for Inhibitors of the Aldehyde Dehydrogenase Family (ALDH1A2) Confirmation screens (AID 2061314). Note: nearly all actives have a fitted effect of over 65% in size. Note: potency is the fitted concentration of half-maximal effect.

Turning to `CN1CCN(c2cccc(Nc3nn4c(=O)c5ccc(F)cc5nc4s3)c2)CC1`, the Potency entry in assay [1], in assay [2], in assay [3] and in assay [4] was “inactive” in each case.

Consider `COc1ccc(C2Nc3ccccc3C(=O)N2Cc2ccc(C(C)(C)C)cc2)cc1COc1ccc(NC(C)=O)cc1` (stereo not given), for which the Potency in assay [1] is 1.58 µM (active); in assay [2] it was 3.57 µM (active). The Potency entry in assay [3] and in assay [4] was “inactive” throughout.

For `COc1ccc(-c2cncc(NC(=O)c3cccs3)c2)cc1OC`, the Potency result in assay [1], in assay [2], in assay [3] and in assay [5] was “inactive” throughout.

For `S=C(Nc1cc(Cl)ccn1)N1CCN(c2ccc(Cl)c(Cl)c2)CC1`, the Potency in assay [1] was 5.62 µM (active); in assay [2], 6.31 µM (active); in assay [3], 3.98 µM (active); in assay [5], 4 µM (active). Also, the Potency result in assay [4] is “inactive”.

With `Cc1cnc(-c2ccccc2C(F)F)nc1NCc1ccc(-n2ccnn2)cc1`, the results for the Potency in assay [1] and in assay [2] were 25.1 µM (active) and 4.47 µM (active), respectively. The Potency entry in assay [3] and in assay [4] was “inactive” throughout.

Regarding `COc1cccc(CNc2ccc(S(=O)(=O)Nc3ccc(C4CCNCC4)cc3)cc2)c1O`, the Potency entry in assay [1], in assay [2], in assay [3] and in assay [4] was “inactive” in each case.

`COc1ccc(C2Nc3ccccc3C(=O)N2Cc2ccccc2)cc1COc1ccc(Cl)cc1` (stereo not given): the Potency entry in assay [1], in assay [3] and in assay [4] was “inactive” throughout. Further, the Potency in assay [2] was 5.65 µM (active).

`CC(C)(C)OC(=O)N1CCN(c2ccc(NCc3ccc4c(-c5ccc(F)cc5)cc(=O)oc4c3)cc2)CC1`: the Potency entry in assay [1], in assay [3] and in assay [4] was “inactive” in each case. Further, in assay [2], the Potency was 5.04 µM (active).

Take `COc1cccc(Nc2nc(C#N)nc(NC3CCCC3)n2)c1`: the Potency entry in assay [1], in assay [3], in assay [4] and in assay [5] was “inactive” throughout. Besides, in assay [2], the Potency is 10.1 µM (active).

As for `CN(C)c1ccc(/C=C/C(=O)Nc2cccc([S+](=O)([O-])Nc3ccccc3F)c2)cc1`, the Potency entry in assay [1], in assay [2], in assay [3] and in assay [4] was “inactive” each time.

Turning to `N[C@@H](CC(=O)O)C(=O)Nc1ccc(Cl)cc1C(=O)c1ccc[nH]1`, the Potency result in assay [1], in assay [2], in assay [3], in assay [4] and in assay [5] was “inactive” in each case.

Take `CC(=O)Nc1sc2c(c1-c1ccc(C(F)(F)F)cc1)CCNC2`: the Potency entry in assay [1], in assay [2], in assay [3], in assay [4] and in assay [5] was “inactive” throughout.

On to `FC(F)(F)c1ccc(-c2nc(-c3nnc4n3CCCCC4)c(C(F)(F)F)o2)cc1`, for which the Potency entry in assay [1], in assay [2], in assay [3] and in assay [4] was “inactive” each time.

With `O=C(O)c1cccnc1SC1=NS(=O)(=O)c2ccccc21`, the Potency entry in assay [1], in assay [2], in assay [6] and in assay [4] was “inactive” throughout. Besides, the Potency in assay [7] is 31.8 µM (active).

Turning to `Cc1cc2c(c(=O)[nH]1)OC(C(O)CC(C)C)O2` (stereo not given), the Potency result in assay [1], in assay [2] and in assay [6] was “inactive” each time.

On to `Cc1ccc2nc3sc(C(=O)NCCN4CCOCC4)cc3cc2c1`, for which the Potency entry in assay [1], in assay [2], in assay [6], in assay [7], in assay [4] and in assay [5] was “inactive” in each case.

In the case of `N#Cc1c(-c2ccc3c(c2)OCO3)no[n+]1[O-]`, the Potency result in assay [1], in assay [6], in assay [4] and in assay [5] was “inactive” in each case. In addition, the Potency is 1.13 µM (active) in assay [2] and 10.1 µM (active) in assay [7].

For the compound `O=c1cc(-c2ccccn2)oc2c(Nc3ccccc3)nccc12`, the Potency entry in assay [1] and in assay [2] was “inactive” each time. Besides, in assay [6], the Potency was 20 µM (active).

On to `O=C(CN1C(=O)N/C(=C\c2cccn2-c2cccc(C(=O)O)c2)C1=O)Nc1ccc(F)cc1`, for which the Potency entry in assay [1], in assay [2], in assay [6], in assay [7] and in assay [4] was “inactive” throughout.

As for `COc1ccc(C2Nc3ccccc3C(=O)N2CC(C)(C)C)cc1COc1ccc(NC(C)=O)cc1` (stereo not given), the Potency was 11.2 µM (active) in assay [1]; 1.59 µM (active) in assay [2]; 15.8 µM (active) in assay [6]; 31.6 µM (active) in assay [7]; 25.2 µM (active) in assay [5]. Besides, the Potency result in assay [4] is “inactive”.

`O=c1c(Nc2ccc(Cl)c(Cl)c2)c(Nc2nnc(-c3ccncc3)s2)c1=O`: the Potency in assay [1] was 2 µM (active); in assay [2], 11.3 µM (active); in assay [6] it was 11.2 µM (active); in assay [7], 3.98 µM (active); in assay [5], 8.96 µM (active). In addition, the Potency entry in assay [4] is “inactive”.

As to `O=S(=O)(Nc1cc(O)cc2cccnc12)c1ccc(Br)s1`, the Potency result in assay [1], in assay [2] and in assay [6] was “inactive” throughout. Also, the Potency in assay [7] is 0.634 µM (active).

In the case of `Cc1cccc(CNc2ccnc(-c3cccc4ccccc34)n2)c1`, the Potency entry in assay [1], in assay [2], in assay [6], in assay [7], in assay [4] and in assay [5] was “inactive” throughout.

For the compound `CCOc1ccc(-c2nc(CSCC(=O)N3CCN(c4cccc(C(F)(F)F)c4)CC3)c(C)o2)cc1`, the figures for the Potency in assay [1], in assay [2] and in assay [6] were 8.91 µM (active), 7.94 µM (active) and 2 µM (active), respectively.

As for `CCn1cc2nc(SCc3cccc(C)c3)n(CCc3ccccc3)c(=O)c2n1`, the Potency in assay [1] is 28.2 µM (active); in assay [2] it was 3.98 µM (active); in assay [6], 1.26 µM (active); in assay [7], 3.24 µM (active).

For the compound `CC(=O)Nc1sc2c(c1-c1cccc(F)c1)CCNC2`, the Potency result in assay [1], in assay [2], in assay [6], in assay [4] and in assay [5] was “inactive” throughout. The Potency in assay [7] is 20.1 µM (active).

As for `CC(C)C[C@H](NC(=O)CNC(=O)OCc1ccccc1)C(=O)N[C@@H](Cc1ccccc1)C(=O)CCl` (Cbz-Gly-Leu-Phe-CH2Cl), the Potency entry in assay [1], in assay [2], in assay [6], in assay [4] and in assay [5] was “inactive” throughout. Besides, in assay [7], the Potency is 8.96 µM (active).

Turning to `O=C1Cc2cc(C(=O)c3ccco3)ccc2N1`, the Potency in assay [1] was 1.01 µM (active); in assay [2], 0.565 µM (active); in assay [6], 0.896 µM (active); in assay [7], 2.52 µM (active). Besides, the Potency result in assay [4] was “inactive”.

In the case of `COc1ccc(-n2ccnc(NCc3ccc(Cl)cc3)c2=O)cc1`, in assay [1], the Potency is 14.1 µM (active). Besides, the Potency entry in assay [2], in assay [6] and in assay [7] was “inactive” throughout.

With `N#Cc1c(-c2ccc(C(=O)c3ccc(O)cc3)cc2)no[n+]1[O-]`, the Potency in assay [1] is 10 µM (active); in assay [2], 11.3 µM (active); in assay [6], 15.8 µM (active); in assay [7], 0.712 µM (active); in assay [5], 12.7 µM (active). The Potency entry in assay [4] is “inactive”.
